Molecules are shown by their SMILES. Active and inactive are the calls of the source.

Experiment [1] can be described thus: binders of probe aFSTL3 on microarray, primary screen, stem cell growth factor project, biochemical, small-molecule microarray, fluorescence 635/667 (AID 1064).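 Further: measures binding of the biotinylated anti-FSTL3 antibody to printed compounds.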 Particulars: higher = more signal.
A short description of experiment [2]: binders from COS7 lysate, DM2A8 probe, primary screen, torsin A project, cell lysate, small-molecule microarray, fluorescence 635/667 (AID 1065). The note with it: higher = more signal, COS7 lysate expressing mutant human TOR1A.
Experiment [3] in a line: binders of probe aFGF2 on microarray, primary screen, stem cell growth factor project, biochemical, small-molecule microarray, fluorescence 635/667 (AID 1067).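 Further: measures binding of biotinylated aFGF2 protein to printed compounds on slides; z-score merges feature fluorescence and signal-to-noise across triplicate slides.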 Particulars: higher = more signal.
A short description of experiment [4]: binders of probe aFGF10 on microarray, primary screen, stem cell growth factor project, biochemical, small-molecule microarray, fluorescence 635/667 (AID 1071).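 Further: score merges 667 nm spot intensity and signal to noise from triplicate slides.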 The note with it: higher = more signal.
Experiment [5] concerns the target Neurogenic locus notch homolog protein 2 (Homo sapiens) (UniProt Q04721). Briefly: Notch2 binders on small-molecule microarrays, primary screen, biochemical, small-molecule microarray, 635 nm fluorescence, stem cell growth factors (AID 1073). The note with it: Notch2 binding, higher = more signal.
The target in experiment [6] is Pro-neuregulin-1, membrane-bound isoform (Homo sapiens) (UniProt Q02297). Briefly: NRG1 binders on small-molecule microarrays, primary screen, psychiatric disease protein project, biochemical, small-molecule microarray, fluorescence 635/667 (AID 1075).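 Further: score combines 667 nm spot fluorescence with signal to noise.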 Particulars: NRG1 binding, 635 nm fluorescence, higher = more signal.
Experiment [7] concerns Neuregulin-1 EGF-like domain. Briefly: binders of neuregulin-1 EGF-like domain, primary screen, biochemical, small-molecule microarray, 635 nm fluorescence (AID 1081).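 Further: binding of the protein to compounds printed on small-molecule microarray slides.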 Particulars: small-molecule microarray binding, higher = more signal.
Experiment [8] in a line: FRG1 promoter luciferase signal modulators, primary screen, FRG1 inhibition for FSHD, cell-based, C2C12 myotubes, firefly/Renilla luciferase, luminescence (AID 1084). Particulars: higher = more signal, called active from +8 up or from −8 down.
A short description of experiment [9]: binders of probe aFST on microarray, primary screen, stem cell growth factor project, biochemical, small-molecule microarray, fluorescence 635/667 (AID 1086).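 Further: score merges 667 nm fluorescence with signal-to-noise of each printed compound spot.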 Particulars: higher = more signal.
Experiment [10] in a line: binders of probe aHhip on microarray, primary screen, stem cell growth factor project, biochemical, small-molecule microarray, fluorescence 635/667 (AID 1087).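 Further: score merges spot fluorescence at 667nm with spot signal to noise ratio.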 Particulars: higher = more signal.
In experiment [11] the test system is PRMT1 (protein arginine N-methyltransferase 1). Briefly: PRMT1 binders on small-molecule microarrays, primary screen, biochemical, small-molecule microarray, 635 nm fluorescence (AID 1088).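 Further: binding of Prmt1 protein to compounds spotted on small-molecule microarray slides.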 Particulars: small-molecule microarray binding, higher = more signal.
Experiment [12] in a line: yeast growth modulation, basal conditions, primary screen, YJM789 clinical isolate, OD600, 24 h (AID 1089).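 Further: growth of clinical yeast isolate S. cerevisiae YJM 789 seeded 1000 cells per well; test concentration not given here.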 The note with it: S. cerevisiae YJM789 growth, higher = more signal, called active from +8 up or from −8 down.
Experiment [13] in a line: fission yeast growth modulation, primary screen, strain 972, OD600, 24 h, no modulator (AID 1090).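 Further: basal condition with compound alone and no growth modifier present; test concentration not given here.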 Particulars: S. pombe 972 growth, higher = more signal, called active from +8 up or from −8 down.
Experiment [14] is described as follows: S. cerevisiae growth modulation with rapamycin, primary screen, strain BY4716, OD600, 96 h (AID 1091). Further: test concentration not given here. Particulars: higher = more signal, called active from +8 up or from −8 down.
In experiment [15] the target is Torsin-1A-interacting protein 2 (Homo sapiens) (UniProt Q8NFQ8). Briefly: LULL1 binders on small-molecule microarray, primary screen, cell lysate, human LULL1 lysate, 635/667 nm fluorescence (AID 1092).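 Further: probe is lysate of COS7 cells overexpressing human LULL1; score merges per-feature 667 nm fluorescence with signal-to-noise.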 Particulars: hLULL1 lysate binding, 635 nm fluorescence, higher = more signal.
The nature of experiment [16]: E. coli growth modulation, two-sided OD650, primary screen, E. coli filamentation project, strain DRC41, 24 h (AID 1093).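 Further: MC1000 strain lacking acrAB efflux and sulA so SOS filamentation is blocked; test concentration not given here.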 The note with it: OD650, 24 h, higher = more signal, called active from +8 up or from −8 down.
A short description of experiment [17]: small-molecule microarray binders of probe aLefty2, primary screen, biochemical, biotinylated probe, 635/667 nm fluorescence (AID 1094).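 Further: score merges spot fluorescence near 667 nm with spot signal-to-noise ratio.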 The note with it: higher = more signal.
The subject of experiment [18] is Noggin (protein binding on small-molecule microarray). Briefly: Noggin binders on small-molecule microarray, primary screen, biochemical, 635/667 nm fluorescence (AID 1095).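 Further: score merges 667 nm feature fluorescence with signal to noise over triplicate slides.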 Particulars: 635 nm fluorescence, higher = more signal.
Experiment [19] deals with Neurogenic locus notch homolog protein 3 (Homo sapiens) (UniProt Q9UM47). Briefly: NOTCH3 binders on small-molecule microarray, primary screen, biochemical, 635/667 nm fluorescence (AID 1096). The note with it: NOTCH3 binding, 635 nm fluorescence, higher = more signal.
Experiment [20] can be described thus: small-molecule microarray binders of probe aEGFR, primary screen, biochemical, biotinylated probe, 635/667 nm fluorescence (AID 1097).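 Further: probe is a biotinylated anti-EGFR antibody binding compounds printed on slides; score combines fluorescence near 667 nm and signal to noise of each spot.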 The note with it: higher = more signal.

Chain of Pro-neuregulin-1, membrane-bound isoform (Homo sapiens) (Q02297 whole entry, looked up, the tested form may be a part, canonical isoform): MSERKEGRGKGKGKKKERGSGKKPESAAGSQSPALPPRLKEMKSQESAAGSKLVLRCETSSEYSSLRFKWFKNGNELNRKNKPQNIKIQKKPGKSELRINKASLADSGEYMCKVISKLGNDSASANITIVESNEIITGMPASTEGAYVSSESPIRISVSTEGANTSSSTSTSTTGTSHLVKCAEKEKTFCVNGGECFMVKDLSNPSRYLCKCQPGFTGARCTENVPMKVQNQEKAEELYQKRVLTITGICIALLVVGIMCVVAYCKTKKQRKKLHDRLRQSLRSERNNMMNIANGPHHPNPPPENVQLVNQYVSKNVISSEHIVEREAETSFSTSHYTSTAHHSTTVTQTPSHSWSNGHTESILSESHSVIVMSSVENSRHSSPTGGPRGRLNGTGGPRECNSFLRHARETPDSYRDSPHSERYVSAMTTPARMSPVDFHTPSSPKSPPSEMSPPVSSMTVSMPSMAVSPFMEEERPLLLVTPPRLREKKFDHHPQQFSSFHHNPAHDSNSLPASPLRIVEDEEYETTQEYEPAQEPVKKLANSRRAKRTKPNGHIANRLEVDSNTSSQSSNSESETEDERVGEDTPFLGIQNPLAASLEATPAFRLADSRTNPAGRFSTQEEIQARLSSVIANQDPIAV
Chain of Neurogenic locus notch homolog protein 3 (Homo sapiens) (Q9UM47 whole entry, looked up): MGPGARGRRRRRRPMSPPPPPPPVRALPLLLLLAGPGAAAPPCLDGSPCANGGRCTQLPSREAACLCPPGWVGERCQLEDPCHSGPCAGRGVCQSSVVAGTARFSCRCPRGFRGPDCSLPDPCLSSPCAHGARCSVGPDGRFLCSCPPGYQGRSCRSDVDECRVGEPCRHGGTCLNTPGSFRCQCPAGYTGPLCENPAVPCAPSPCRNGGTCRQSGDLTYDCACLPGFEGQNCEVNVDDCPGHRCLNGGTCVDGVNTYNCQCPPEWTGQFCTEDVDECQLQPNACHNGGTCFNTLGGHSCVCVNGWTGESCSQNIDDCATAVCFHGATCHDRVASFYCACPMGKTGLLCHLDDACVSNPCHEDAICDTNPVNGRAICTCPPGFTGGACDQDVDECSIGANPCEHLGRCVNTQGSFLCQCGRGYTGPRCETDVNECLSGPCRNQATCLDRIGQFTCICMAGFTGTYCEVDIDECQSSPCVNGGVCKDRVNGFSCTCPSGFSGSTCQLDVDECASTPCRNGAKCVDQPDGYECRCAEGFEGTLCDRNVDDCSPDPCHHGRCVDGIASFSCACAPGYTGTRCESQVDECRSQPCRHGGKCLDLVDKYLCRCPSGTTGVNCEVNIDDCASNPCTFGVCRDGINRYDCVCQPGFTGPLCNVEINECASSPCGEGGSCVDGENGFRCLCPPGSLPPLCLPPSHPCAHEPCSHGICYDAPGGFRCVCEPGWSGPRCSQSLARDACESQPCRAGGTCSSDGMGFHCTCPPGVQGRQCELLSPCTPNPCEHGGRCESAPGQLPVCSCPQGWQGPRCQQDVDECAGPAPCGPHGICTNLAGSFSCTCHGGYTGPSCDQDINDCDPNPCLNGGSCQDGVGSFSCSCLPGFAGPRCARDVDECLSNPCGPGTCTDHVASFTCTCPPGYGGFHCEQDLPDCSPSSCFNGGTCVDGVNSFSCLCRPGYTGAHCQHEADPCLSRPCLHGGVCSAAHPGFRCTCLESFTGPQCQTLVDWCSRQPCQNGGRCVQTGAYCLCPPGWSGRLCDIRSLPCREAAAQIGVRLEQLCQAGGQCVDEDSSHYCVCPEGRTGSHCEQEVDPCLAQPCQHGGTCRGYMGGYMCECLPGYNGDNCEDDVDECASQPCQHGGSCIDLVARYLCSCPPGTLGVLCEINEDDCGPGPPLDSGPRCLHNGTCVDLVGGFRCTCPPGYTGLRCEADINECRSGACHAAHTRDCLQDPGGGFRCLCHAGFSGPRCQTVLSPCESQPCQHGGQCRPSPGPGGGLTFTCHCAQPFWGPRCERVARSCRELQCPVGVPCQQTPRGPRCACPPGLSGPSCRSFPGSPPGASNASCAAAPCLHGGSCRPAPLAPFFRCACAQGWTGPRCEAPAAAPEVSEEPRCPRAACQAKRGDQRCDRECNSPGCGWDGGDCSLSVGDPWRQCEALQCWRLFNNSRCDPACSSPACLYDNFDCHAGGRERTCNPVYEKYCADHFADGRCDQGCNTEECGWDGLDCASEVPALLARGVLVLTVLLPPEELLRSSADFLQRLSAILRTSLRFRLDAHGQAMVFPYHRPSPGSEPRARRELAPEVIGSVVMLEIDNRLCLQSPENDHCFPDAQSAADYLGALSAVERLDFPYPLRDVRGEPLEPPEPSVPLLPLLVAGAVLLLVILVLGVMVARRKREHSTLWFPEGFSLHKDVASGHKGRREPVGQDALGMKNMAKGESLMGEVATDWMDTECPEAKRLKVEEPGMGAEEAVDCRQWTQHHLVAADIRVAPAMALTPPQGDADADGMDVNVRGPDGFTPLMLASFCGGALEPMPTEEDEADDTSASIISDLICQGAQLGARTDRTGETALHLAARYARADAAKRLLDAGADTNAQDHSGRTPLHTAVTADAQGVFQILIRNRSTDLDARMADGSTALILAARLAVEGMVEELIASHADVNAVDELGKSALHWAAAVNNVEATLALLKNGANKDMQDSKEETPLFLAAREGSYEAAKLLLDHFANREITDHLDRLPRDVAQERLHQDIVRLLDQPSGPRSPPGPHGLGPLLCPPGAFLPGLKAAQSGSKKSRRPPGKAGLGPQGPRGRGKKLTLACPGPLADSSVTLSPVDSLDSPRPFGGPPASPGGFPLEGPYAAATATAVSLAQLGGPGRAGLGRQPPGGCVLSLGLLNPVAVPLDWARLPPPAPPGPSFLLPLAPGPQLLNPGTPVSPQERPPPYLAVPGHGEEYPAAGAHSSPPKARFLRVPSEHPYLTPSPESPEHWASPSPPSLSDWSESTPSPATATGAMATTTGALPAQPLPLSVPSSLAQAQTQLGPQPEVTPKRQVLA
Chain of Torsin-1A-interacting protein 2 (Homo sapiens) (Q8NFQ8 whole entry, looked up): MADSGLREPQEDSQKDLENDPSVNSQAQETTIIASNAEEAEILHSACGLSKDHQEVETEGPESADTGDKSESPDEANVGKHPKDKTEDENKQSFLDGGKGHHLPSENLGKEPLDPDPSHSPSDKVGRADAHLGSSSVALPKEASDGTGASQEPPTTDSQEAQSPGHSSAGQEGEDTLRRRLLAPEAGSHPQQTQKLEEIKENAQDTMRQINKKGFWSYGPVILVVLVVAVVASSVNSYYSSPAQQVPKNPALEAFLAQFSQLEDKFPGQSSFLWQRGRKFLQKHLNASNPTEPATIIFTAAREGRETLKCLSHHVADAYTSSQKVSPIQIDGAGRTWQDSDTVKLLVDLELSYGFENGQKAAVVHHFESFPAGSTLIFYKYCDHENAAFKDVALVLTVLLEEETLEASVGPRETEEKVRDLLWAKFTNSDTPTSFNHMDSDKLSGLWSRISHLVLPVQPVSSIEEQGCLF

For `CC(=O)NCCCC[C@@H]1NC(=O)[C@@H]2C[C@H](C(=O)NCCCCCNC(=O)CS)[C@H](c3cccc(OCCO)c3)N2C1=O`, the composite z-score is -0.525 in [1]; -0.047 in [2]; -0.211 in [3]; 0.37 in experiment [4]; 0.121 in experiment [5]; -0.122 in experiment [6]. Further, the composite z-score in experiment [7] is 0.709; in experiment [9], -0.195; in experiment [10], -0.212; in experiment [11] it was 1.18; in [15] it was -0.0484; in experiment [17], -0.141. In addition, the composite z-score is 1.55 in experiment [18], 0.486 in [19] and -0.0808 in experiment [20]. For the same compound, the z-score in [8] is 0.618 (inactive); in [12], -3.39 (inactive); in experiment [13] it was -0.0277 (inactive); in experiment [14] it was -2.5 (inactive); in experiment [16], 1.16 (inactive).

Regarding `CN(C)CCCCCCNC(=O)[C@H]1C[C@H]2C(=O)N3CCC[C@H]3C(=O)N2[C@H]1c1ccc(O)cc1`, the composite z-score in experiment [1] was -0.0698; in [2], 1.93; in experiment [3], 0.0082; in [4], 1.16; in experiment [5], 0.863; in experiment [6] it was 0.854. Moreover, the composite z-score in experiment [7] was found to be 1.49; in [9] it was 0.2; in experiment [10] it was 0.151; in experiment [11] it was 1.53; in [15], 2.9; in experiment [17] it was 0.172. Moreover, the composite z-score in [18] was found to be 1.74; in experiment [19], 1.07; in experiment [20] it was 0.475. Besides, the z-score in experiment [8] is 3.92 (inactive); in experiment [12] it was -0.389 (inactive); in experiment [13], -1.4 (inactive); in experiment [14] it was 0.24 (inactive); in [16], 1.95 (inactive).

Consider `COC(=O)[C@@]1(Cc2ccc(OC)cc2)[C@H]2c3cc(C(=O)N4CCCC4)n(CCN4CNCC4=O)c3C[C@H]2CN1C(=O)c1ccccc1`, for which the composite z-score in experiment [1] is 2.52; in experiment [2], 0.873; in experiment [3], 0.797; in experiment [4], 1.22; in [5] it was 1.4; in experiment [6] it was 1.78. Further, the composite z-score is 1.45 in [7]; 2.37 in experiment [9]; 3.13 in experiment [10]; -0.871 in [11]; 3.77 in experiment [15]; 1.42 in experiment [17]. Moreover, the composite z-score in [18] is -0.364; in experiment [19] it was 0.293; in [20] it was 1.15. Further, the z-score was 0.632 (inactive) in experiment [8]; 0.503 (inactive) in [12]; 0.706 (inactive) in [13]; 0.429 (inactive) in [14]; -0.977 (inactive) in [16].

Take `CCCCN1CC=CC23O[C@@H]4C=CCCOC(=O)C4[C@H]2C(=O)N(CCCCCCO)[C@@H]3C1=O` (stereo not given in full): the composite z-score in [1] is -0.206; in [2], -0.596; in [3], -0.246; in experiment [4] it was -0.309; in experiment [5] it was -1.1; in experiment [6], 1.2. In addition, the composite z-score was 1.41 in experiment [7]; -0.422 in experiment [9]; -0.7 in experiment [10]; 1.31 in experiment [11]; 1.74 in experiment [15]; -0.462 in experiment [17]. The composite z-score was -0.235 in [18], 0.294 in experiment [19] and -0.227 in experiment [20]. In addition, the z-score was 0.357 (inactive) in experiment [8]; -0.0739 (inactive) in experiment [12]; -0.576 (inactive) in experiment [13]; 0.2 (inactive) in experiment [14]; -0.444 (inactive) in [16].

`CCCC[C@@H]1C[C@H]1[C@@H](NC(=O)c1ccccc1)c1ccc(C(=O)OC)cc1`: the composite z-score was 1.37 in experiment [1]; -0.0965 in experiment [2]; -0.0273 in [3]; -0.282 in experiment [4]; -0.547 in experiment [5]; -0.273 in [6]. Also, the composite z-score is -0.544 in experiment [7]; -0.303 in experiment [9]; 0.35 in [10]; -0.406 in experiment [11]; 0.0062 in [15]; 0.285 in [17]. For the same compound, the composite z-score is 0.894 in experiment [18], -0.544 in experiment [19] and -0.224 in experiment [20]. Also, the z-score in [8] was 0.191 (inactive); in experiment [12] it was -1.24 (inactive); in experiment [13] it was -11.2 (active); in [14], -2.61 (inactive); in experiment [16] it was -1.13 (inactive).

The values above are taken from PubChem BioAssay.
